In PubChem BioAssay AID504660 (National Center for Advancing Translational Sciences (NCATS), 2011) one finds activation data, which are given here for 89 molecules.

SMILES strings stand for the structures. “And” between values parts separate entries of the source, which are not always exact repeats. Identical values can stand only once. Among all 360,000 compounds or so, about 3,700 (1%) were called active. Rule as the data show it: active = activation above about 30%; inactive = the rest. Only a selection was taken, and actives are over-represented in it overall. More than one record can exist for a structure, and the calls need not agree.

D(1A) dopamine receptor (Homo sapiens), sequence (P21728 whole entry, looked up): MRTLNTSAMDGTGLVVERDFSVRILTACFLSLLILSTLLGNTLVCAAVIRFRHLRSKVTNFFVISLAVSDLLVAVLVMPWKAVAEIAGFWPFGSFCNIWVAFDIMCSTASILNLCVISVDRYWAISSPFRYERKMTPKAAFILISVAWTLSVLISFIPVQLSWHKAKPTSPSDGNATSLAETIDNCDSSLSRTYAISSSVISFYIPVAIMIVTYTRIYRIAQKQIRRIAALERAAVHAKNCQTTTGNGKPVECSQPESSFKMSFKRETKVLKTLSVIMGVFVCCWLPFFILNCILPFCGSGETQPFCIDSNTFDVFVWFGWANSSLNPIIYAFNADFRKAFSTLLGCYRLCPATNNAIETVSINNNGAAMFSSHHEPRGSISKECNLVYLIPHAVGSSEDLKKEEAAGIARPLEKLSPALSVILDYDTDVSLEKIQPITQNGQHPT

The experiment has as its target D(1A) dopamine receptor (Homo sapiens) (UniProt P21728). In words: Allosteric Agonists of the Human D1 Dopamine Receptor: qHTS. Also: 0% is about no effect. The settings on record: HEK293 T-REx D1 cells, calcium flux, agonist mode; at 2 µM; stronger effect = higher value. An outline of the steps: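 Inducible HEK293 T-REx D1 cells, force-coupled to calcium signalling, were plated at 4000 cells/well with tetracycline and held overnight at 30 C. After no-wash calcium dye loading, compound-evoked calcium rise over 180 s flagged agonists.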
Take `COc1ccc(-c2nc3ccccc3s2)cc1NC(=O)COc1ccccc1C`: the activation is -0.142% (inactive).

Consider `CCCC12CN3CC(C)(CN(C1)C3c1ccccc1Cl)C2=O` (centres undefined), for which the activation was -0.996% (inactive).

As for `N#CN1CCC(NC(=O)c2ccc(F)cc2)CC1`, the activation is 3.29% (inactive).

As for `CCCc1cc(=O)n2[nH]c(NCc3ccc(CC)cc3)nc2n1`, the activation was 1.79% (inactive).

Regarding `Cc1cccc(NC(=O)Cn2nc(-c3ccc(Cl)cc3)c3ccccc3c2=O)c1`, the activation is 35.9% (active).

Consider `CCc1ccccc1NC(=O)N1CCN(C(=O)c2nsc3ccccc23)CC1`, for which the activation was 2.7% (inactive).

For the molecule `CCOc1ccc(N(Cc2ccccc2)C(=O)c2nc(S(C)(=O)=O)ncc2Cl)cc1`, the activation was 1.14% (inactive).

In the case of `COc1cc(CNCc2cccs2)cc(Br)c1OC`, the activation is 2.66% (inactive).

In the case of `Cc1cccc(NC(=O)N2CCN(C)c3ncccc32)c1C`, the activation is 33.9% (active).

As for `CN(c1ccccc1)S(=O)(=O)c1cccc(C(=O)NNC(=O)c2ccncc2)c1`, the activation was 0.604% (inactive).

Consider `Cc1ccc(S(=O)(=O)NC(N)=NCCC[C@@H](NC(=O)CNC(=O)c2ccccc2)C(=O)Nc2cc(C(F)(F)F)ccc2Cl)cc1`, for which the activation is 4.3% (inactive).

For the molecule `O=C(NCCN1C(=O)S/C(=C\c2cccnc2)C1=O)c1ccc(S(=O)(=O)N2CCCC2)cc1`, the activation is 1.07% (inactive).

As for `CC1CCCN(Cc2c(O)ccc3c(=O)c(Oc4ccc(C(C)(C)C)cc4)c(C(F)(F)F)oc23)C1` (centres undefined), the activation was -1.8% (inactive).

Take `CCOC(=O)/C(C#N)=C/c1ccc(N2CCN(Cc3ccccc3)CC2)cc1`: the activation was 46.5% (active).

`CCOc1ccc2nc(N3CCCC(C(=O)Nc4cc(C)ccc4C)C3)sc2c1` (centres undefined): the activation was -0.891% (inactive).

Regarding `Oc1ccc(Cl)cc1C1C=C(c2ccc3c(c2)OCO3)NC(c2c(F)cccc2Cl)N1` (centres undefined), the activation is 21.1% (inactive).

On to `CC(C)OCCCn1c(SCC(=O)c2ccccc2)nc2c(sc3ccccc32)c1=O`, for which the activation is -1.31% (inactive).

Consider `CCN(Cc1ccccc1)C(=O)Cc1ccc(OC)c(S(=O)(=O)N2CCOCC2)c1`, for which the activation was 3.33% (inactive).

Turning to `Cc1ccc(OC(=O)CSc2nnc(-c3cccs3)o2)cc1`, the activation is 1.31% (inactive).

As to `COc1cc(N2CCCC2)c(OC)cc1/C=C(/C#N)c1cccc(Br)c1`, the activation is 34.6% (active).

Turning to `Cc1ccc(-c2nn(CCC(=O)Nc3ccc(Cl)c(Cl)c3)c(=O)c3ccccc23)cc1`, the activation is 0.86% (inactive).

In the case of `CCc1ccc(-c2nn(-c3ccccc3)cc2CSC(=N)N)cc1`, the activation is 47.5% (active).

Turning to `CCC(=O)NC(=S)Nc1ccc(NC(=O)c2ccco2)c(Cl)c1`, the activation was 42.4% (active).

With `N=c1n(CCc2ccccc2)c2ccccc2n1Cc1ccccc1F`, the activation is 100% (active).

Take `COc1cc(-c2cc3n(C)c(C)c(CCC(=O)Nc4ccc(F)cc4)c(=O)n3n2)cc(OC)c1OC`: the activation was 0.314% (inactive).

On to `COc1ccccc1C(=O)Nc1c(C(=O)N(C)Cc2ccccc2)sc2nc(C)c(Cl)c(C)c12`, for which the activation is 1.11% (inactive).

In the case of `COc1ccc(/C=C(/NC(=O)c2ccco2)C(=O)Nc2ccc(C(C)=O)cc2)cc1`, the activation is -0.901% (inactive).

As to `Cc1cccc(OCCSc2nc3ccc(NC(=O)COc4ccccc4C)cc3s2)c1`, the activation was 14.8% (inactive).

Regarding `Cc1cc(C)c(-c2n[nH]c3c2C(c2ccccc2F)N(CCO)C3=O)c(O)c1` (centres undefined), the activation was -0.0969% (inactive).

Consider `CC(=O)c1ccc(NC(=O)CSc2nnc(NC(=O)Nc3ccccc3)s2)cc1`, for which the activation is 2.71% (inactive).

With `Cc1cc(OCCN2CCCC2)ccc1C(C)C`, the activation is 2.99% (inactive).

As for `Cc1ccc(Nc2c(-c3ccc(C)cc3)nc3cnccn23)cc1`, the activation is 3.9% (inactive).

On to `COC(=O)CNS(=O)(=O)c1ccc(Cc2ccc(S(=O)(=O)NCC(=O)OC)cc2)cc1`, for which the activation is 2.26% (inactive).

Regarding `CCCC(C)C(=O)Nc1ccc(NC(C)=O)cc1` (centres undefined), the activation is 2.66% (inactive).

As for `Cc1cccc(C(=O)Nc2ccc(-c3nc4ncccc4o3)cc2C)c1`, the activation is 0.768% (inactive).

`COc1cc(/C=C(\C#N)c2nc3c(s2)CC(C)CC3)ccc1O` (centres undefined): the activation is 35.8% (active).

In the case of `COc1cccc(N=C2SC(C(=O)Nc3cccc(Cl)c3)CC(=O)N2C)c1` (centres undefined), the activation was 25.2% (inactive).

In the case of `Cc1ccc(C)c(N2CCN(Cc3nnc(-c4ccccc4)o3)CC2)c1`, the activation is 6.92% (inactive).

As to `N#Cc1c(-c2cccs2)nc(SCC(=O)c2ccc(Br)cc2)[nH]c1=O`, the activation is 27.1% (inactive).

With `COc1cccc(CNCCc2c[nH]c3ccccc23)c1OCc1ccccc1F`, the activation was 18.2% (inactive).

As to `CC(C)c1ccccc1OCC(O)CN(CC(O)COc1cccc2ccccc12)C(C)C` (centres undefined), the activation is 6.15% (inactive).

As for `CC1CCCN(c2cc3c(cc2F)c(=O)c(S(=O)(=O)c2cccc(Cl)c2)cn3Cc2ccccc2)C1` (centres undefined), the activation was -0.839% (inactive).

For `CCCn1c2ccccc2c2cnn(CC(=O)NCC3CCN(Cc4ccc(C)cc4)CC3)c(=O)c21`, the activation is 32% (active).

For the molecule `COc1cccc(NC(=O)N2CCN(C(=O)c3nsc4ccccc34)CC2)c1`, the activation was 10.2% (inactive).

Take `COc1ccc(C(=O)CSc2n[nH]c(N)n2)cc1`: the activation is -2.12% (inactive).

Regarding `Cc1cc(C)cc(NC(c2nnc(-c3cccc(F)c3)o2)c2ccc(F)cc2Cl)c1` (centres undefined), the activation was 2.35% (inactive).

`CC1(c2ccc(Cl)cc2Cl)NC(=O)N(CC(=O)Nc2cccnc2Cl)C1=O` (centres undefined): the activation was 3.86% (inactive).

As for `COC(=O)c1ccccc1NC(=O)c1ccc(C#N)cc1`, the activation is 1.68% (inactive).

For the molecule `Cc1ccccc1CN1C(=O)c2ccccc2Sc2ccc(C(=O)NCCCN3CCOCC3)cc21`, the activation is 16.6% (inactive) and 53.8% (active).

With `CCOC(=O)N1CCc2c(sc3c2c(=O)n(Cc2ccccc2)c(=O)n3CC(=O)Nc2cccc(C)c2)C1`, the activation is 47.3% (active).

Regarding `Cc1nc(C(=O)Nc2ccc(Cl)cc2)sc1C1(C)CC(c2ccccc2)=NO1` (centres undefined), the activation is 6.69% (inactive).

Regarding `Cc1sc(C2C(C#N)=C(N)N(c3cccc(Cl)c3)C3=C2C(=O)CCC3)cc1CN1CCOCC1` (centres undefined), the activation was -0.583% (inactive).

For `Cc1ccc(Nc2c(-c3ccc(N(C)C)cc3)nc3nc[nH]n23)cc1`, the activation is 39.9% (active).

As to `O=C(Nc1cccc(-c2nc3ccccc3o2)c1)c1cccc(Br)c1`, the activation is 11.1% (inactive).

Consider `Cc1ccccc1NC(=O)Cn1c(=O)n(CC2CCC(C(=O)NCCc3ccccc3)CC2)c(=O)c2ccccc21` (centres undefined), for which the activation is 0.988% (inactive).

With `NC(=O)C1=C[C@H](c2csc3ccccc23)C[C@H](OCc2ccc(CO)cc2)O1`, the activation is 203% (active).

Consider `Cc1ccccc1-n1c(C)cc(/C=N/NC(=O)c2ccc(CN3CCOCC3)cc2)c1C`, for which the activation was 9.59% (inactive).

On to `Cc1cc(C(=O)NC2CCN(Cc3ccccc3)CC2)n[nH]1`, for which the activation was 1.69% (inactive).

`CCCCCCn1nnc2sc(-c3ccccc3)cc2c1=O`: the activation was 2.52% (inactive).

For `CCc1c(C)sc(NC(=O)c2cccs2)c1C(N)=O`, the activation was 0.933% (inactive).

As to `CCOc1ccccc1CNC(=O)C1CCCN(S(=O)(=O)c2ccc3c(ccn3C)c2)C1` (centres undefined), the activation is 4.08% (inactive).

On to `COc1cc(NC(=O)Cn2c(=O)n(Cc3ccco3)c(=O)c3oc4ccccc4c32)cc(OC)c1`, for which the activation was -0.131% (inactive).

In the case of `Cc1cc(C)cc(NC(=O)C2CCCN2S(=O)(=O)c2cccc3cccnc23)c1` (centres undefined), the activation was 34.7% (active).

As to `Cc1ccc(C(=O)Nc2nc(-c3ccccc3)ns2)cc1`, the activation is -0.0471% (inactive).

`CCCN1CN=C(NS(=O)(=O)c2ccc(NC(C)=O)cc2)NC1`: the activation is -0.217% (inactive).

Turning to `CCc1c(C)sc(NC(=O)c2ccc(Br)o2)c1C(=O)OC`, the activation was 32.9% (active).

For the molecule `CCOC(=O)C1CCCN(C(=O)Cn2ncc3c(C)n(Cc4ccc(F)cc4)c(C)c3c2=O)C1` (centres undefined), the activation is 5.3% (inactive).

As for `CCc1cccc(NC(=O)c2cnc(N3CCOCC3)c3ccccc23)c1`, the activation was -0.292% (inactive).

Consider `COc1ccc(S(=O)(=O)c2c(Nc3cccc(Cl)c3)sc(C(=O)c3ccccc3)c2N)cc1`, for which the activation was 75.8% (active).

For the molecule `Cc1cc(C)cc(NS(=O)(=O)c2ccc(-c3cc(C)no3)s2)c1`, the activation was 1.79% (inactive).

With `COc1ccc(C(=O)Nc2onc3c2CCCC3)cc1`, the activation was -1.07% (inactive).

`CSCCC(NC(=O)COc1ccccc1)C(=O)OCC(=O)c1cc2ccccc2o1` (centres undefined): the activation was 5.5% (inactive).

As to `CCn1cc(C(=O)NCc2ccc(C)cc2)c(=O)c2cc(S(=O)(=O)N3CCc4ccccc4C3)ccc21`, the activation was -1.37% (inactive).

Consider `CCc1nnc(SCc2nc(-c3cccc(C)c3)oc2C)c2cc3sc(C)cc3n12`, for which the activation is 1.16% (inactive).

As for `COCCNc1nc(N)c([N+](=O)[O-])c(N2CCCCCC2)n1`, the activation is 2.99% (inactive).

On to `CC(=O)c1c(C)n(S(=O)(=O)c2ccc(Cl)cc2)c2ccc(NS(=O)(=O)c3ccc(Cl)cc3)cc12`, for which the activation is 2.47% (inactive).

With `Cc1cccc(NC(=S)NCCc2ccc(F)cc2)c1C`, the activation was 0.43% (inactive).

Regarding `Cc1ccccc1Nc1c(-c2ccccc2)nc2ncccn12`, the activation is -0.718% (inactive).

Turning to `C=CCC1=C/C(=C\c2c(N)n3nc(CC(=O)N4CCOCC4)sc3nc2=O)C=C(OC)C1=O`, the activation was 38.1% (active).

Take `C=C(Br)Cn1c(CCCC)nc2ccccc21`: the activation is 2.85% (inactive).

`CN(C)CCCNC(=S)N1CCC(c2nc3ccccc3[nH]2)CC1`: the activation was -0.699% (inactive).

Regarding `Cc1ccc(NC(=O)Cn2c(=O)n(-c3ccccc3)c(=O)c3c4c(sc32)CCCC4)cc1`, the activation is 4.64% (inactive).

As to `CCCn1c(=O)c(-c2ccccc2)c(O)c2ccccc21`, the activation was 0.534% (inactive).

As for `CCCS(=O)(=O)c1c(Nc2ccccc2C)sc(C(=O)c2ccccc2)c1N`, the activation was 32.6% (active).

Turning to `O=C(Nc1cccc2cccnc12)C(F)(F)F`, the activation was 0.559% (inactive).

Turning to `CCN(CC)c1ccc(NC(=O)CN2CCN(CC(=O)Nc3ccc(Cl)cc3)CC2)cc1`, the activation was 2.48% (inactive).

With `CC(C)(CCl)C(=O)Nc1ccc(Sc2ccc(F)cc2)cc1`, the activation was 32.5% (active).

In the case of `CCCCc1nn2c(=O)cc(COC(=O)c3ccc(NC(=O)c4ccccc4C)cc3)nc2s1`, the activation is 4.38% (inactive).

`COc1cc(OC)cc(C(=O)N[C@H](C(=O)OCC(=O)NC(C)c2ccccc2)C(C)C)c1` (some centres undefined): the activation is 119% (active).
